Measurements taken from PMC7819943, “Rice protein-binding microarrays: a tool to detect cis-acting elements near promoter regions in rice”.
In all, about 39,000 sequences were measured (“fluorescence intensity (a.u.)”: median about 4,300, highest 2% from about 39,000 on). Shown is part of a subset that was picked to be rich in the highest values.

molecular target: T1, OsSMF1 (Oryza sativa, UniProt Q6ZLB0 1-436); experiment: protein-binding microarray (RPBM); PBS, 2% BSA, 51.3 ng/ul salmon testes DNA, 50 uM zinc acetate, 200 nM TF, 25 C, 1 h; high values mean tight binding; details: protein: recombinant; tags: N-terminal polyhistidine and DsRed monomer fusion (pET32a); chain copies: 2; label: CyDye5-dUTP incorporated in the synthesized complementary strand; 3' TTTTT single-stranded linker to array surface; dsDNA, one strand shown
T1 sequence: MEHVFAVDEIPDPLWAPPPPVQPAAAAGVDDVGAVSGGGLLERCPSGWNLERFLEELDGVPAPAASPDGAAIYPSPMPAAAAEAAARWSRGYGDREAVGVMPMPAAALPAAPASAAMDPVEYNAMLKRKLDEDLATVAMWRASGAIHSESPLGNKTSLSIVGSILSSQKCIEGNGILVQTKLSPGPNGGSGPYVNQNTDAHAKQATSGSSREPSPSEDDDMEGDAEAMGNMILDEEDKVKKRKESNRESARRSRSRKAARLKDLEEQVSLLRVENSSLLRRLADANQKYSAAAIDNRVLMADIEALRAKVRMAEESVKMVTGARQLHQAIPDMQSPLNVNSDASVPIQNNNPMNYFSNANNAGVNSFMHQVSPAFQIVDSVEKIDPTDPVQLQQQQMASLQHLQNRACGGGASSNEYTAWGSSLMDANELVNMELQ
Method in brief: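 Per-feature fluorescence intensity (arbitrary units), read on an Axon 4000B scanner, is the binding signal. Transcription factors carrying an N-terminal polyhistidine tag and DsRed fusion were expressed in E. coli BL21-CodonPlus and purified on Ni–NTA. A custom Agilent array, made double-stranded by primer extension with Cy5-dUTP and blocked with 2% BSA, was incubated with 200 nM protein in PBS, 2% BSA, salmon testes DNA and 50 µM zinc acetate at 25 °C for 1 h and then washed.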

| Sequence | binding signal |
| --- | --- |
| GGTCCACCCGAATCGGAGTCAGCCAGCCAAGCCACCTAATCGGAGTCACCTAGTGCAG | 4780 fluorescence intensity (a.u.) |
| GCCTTCCGTTCCGCTCCTCTACCGCCGCGTCAAGATTCCCCGGAGTCACCTAGTGCAG | 4950 fluorescence intensity (a.u.) |
| GCCACGTAGGTGCCATGTGGCACCACGTCAGCAAAATTGCCGGAGTCACCTAGTGCAG | 49100 fluorescence intensity (a.u.) |
| ACTTTCTTGAATTTAATGCGTGACTCTCCATTCGTCCACACGGAGTCACCTAGTGCAG | 3620 fluorescence intensity (a.u.) |
| TCCCGTCTCGGCTCCTTGCGCCATCGTCGACAGGGGAGGGCGGAGTCACCTAGTGCAG | 3540 fluorescence intensity (a.u.) |
| ATGAAAGGGAATGTGTGGTGGAGGAGGTGGCTGAGAGATTCGGAGTCACCTAGTGCAG | 3340 fluorescence intensity (a.u.) |
| AATGTGACCACGTCATCCCCTTCTTTCCCTTTCCCCTCTTCGGAGTCACCTAGTGCAG | 33300 fluorescence intensity (a.u.) |
| CAATAAACCGGTGGTTGGACCGGTCCAACCAATAAACCAGCGGAGTCACCTAGTGCAG | 43900 fluorescence intensity (a.u.) |
| ATGATGAGTAGGAGTTTGTGCAGGTGGACGGCGGTGGTGGCGGAGTCACCTAGTGCAG | 3180 fluorescence intensity (a.u.) |
| GAGAGAGAGAGAGGGATTTCCCCTTGGCTCCGCGTCGATACGGAGTCACCTAGTGCAG | 3520 fluorescence intensity (a.u.) |
| CTAGCTTTGAGGTGGAGGTGGTGGTGGAGGAGGAGGAGGACGGAGTCACCTAGTGCAG | 3340 fluorescence intensity (a.u.) |
| TTTGTACTCATTTTATTACAACATGAACAAACCCTTCTTTCGGAGTCACCTAGTGCAG | 3500 fluorescence intensity (a.u.) |
| ACATGCCGCTAGGAAATATCCCATCCGGTGCCTGTCTAGACGGAGTCACCTAGTGCAG | 3150 fluorescence intensity (a.u.) |
| TTTTCCAACTTACCTCCTTCATTTTCCACGCGCACATTTTCGGAGTCACCTAGTGCAG | 65500 fluorescence intensity (a.u.) |
| TCACATCCGAGCTGAGCTCCTGACACAGTGACACTACTGGCGGAGTCACCTAGTGCAG | 4310 fluorescence intensity (a.u.) |
| TTACTGCTACCTCCACTTCATGTTATAAGTTGTTTTACCTCGGAGTCACCTAGTGCAG | 3480 fluorescence intensity (a.u.) |
| AATCTATATGTTATCGTCCTCCTCTTGCGTGTGGCTAGTTCGGAGTCACCTAGTGCAG | 3750 fluorescence intensity (a.u.) |
| TCTGTTTAGTTACATCACTGATGGTCTTGATTTCGCAGTGCGGAGTCACCTAGTGCAG | 4040 fluorescence intensity (a.u.) |
| AATGAGATACTTAGACTTGTGAGGCCCGACGTGTCCAATCCGGAGTCACCTAGTGCAG | 4470 fluorescence intensity (a.u.) |
| TGCAGTATCTGCCGTTCGTATCGCTGCGTTGAATCTTCCACGGAGTCACCTAGTGCAG | 47100 fluorescence intensity (a.u.) |
| CGCCCAGGACGTCATGCCGGAGCTGGCCATGGTCACCGCGCGGAGTCACCTAGTGCAG | 4070 fluorescence intensity (a.u.) |

| Sequence | binding signal |
| --- | --- |
| GGCAGCGACCACGACACGTCGTTGTTCCCTCTGCTCCCGCCGGAGTCACCTAGTGCAG | 6470 fluorescence intensity (a.u.) |
| ATAAAGTAACACATACACAAAGCCACATCATCAATATTTTCGGAGTCACCTAGTGCAG | 8990 fluorescence intensity (a.u.) |
| CTGACGAGCAGAACATTAGCTATCCTATCCAGAATAGTTTCGGAGTCACCTAGTGCAG | 47400 fluorescence intensity (a.u.) |
| CCGTCTTTTCTTTCTTCACGCCAGCGTCGCCGTGGTCAAGCGGAGTCACCTAGTGCAG | 3650 fluorescence intensity (a.u.) |
| CGCCGCCTCACCAGCGCCACCTCCACCTCCACCTACGTCTCGGAGTCACCTAGTGCAG | 3270 fluorescence intensity (a.u.) |
| AGCGAGAGAAGATGCTGACGTGGCATCATGACATGTGGGGCGGAGTCACCTAGTGCAG | 19300 fluorescence intensity (a.u.) |
| CACACGCAAAGCTGCAAAAGTTGAATTCCATTATTCCACACGGAGTCACCTAGTGCAG | 65500 fluorescence intensity (a.u.) |
| GTCTTTCCGAGTGGTGGCGGCGGTGGCTGATCTGCTTGTGCGGAGTCACCTAGTGCAG | 3420 fluorescence intensity (a.u.) |
| CTCCAGCAGCTGCTCGCTCGTCATCACCGCGATGCTGCCGCGGAGTCACCTAGTGCAG | 3490 fluorescence intensity (a.u.) |
| TCCCACTCGATTTGGGAGAAAATACAGGGATTAAACTCTGCGGAGTCACCTAGTGCAG | 3550 fluorescence intensity (a.u.) |
| GAACGGGACCAGCTACTATAGTGAAATTTAGATTTCAAAGCGGAGTCACCTAGTGCAG | 42200 fluorescence intensity (a.u.) |
| GAGGTACCGGCCGTACGCGCCGCGGAGGCGGACGTAGGGCCGGAGTCACCTAGTGCAG | 31200 fluorescence intensity (a.u.) |
| GGGCGGAGCTAGAATAAAATAAAGGAGGGTTCCACTCGTTCGGAGTCACCTAGTGCAG | 23100 fluorescence intensity (a.u.) |
| GATAACCGTAACTAACCGGCTTGGTCAGCAAGCCAAAGTGCGGAGTCACCTAGTGCAG | 6310 fluorescence intensity (a.u.) |
| CCACGCGTCGTCGACGTACTGCGCGATGACGGCGGACTCGCGGAGTCACCTAGTGCAG | 4700 fluorescence intensity (a.u.) |
| CACATTGAGTCAGCTGCCACGTCGGATAAAACCGGAGTCACGGAGTCACCTAGTGCAG | 15000 fluorescence intensity (a.u.) |
| TAAATTTTAATTTTCTGATTGGTATGCCACGTTAGTGAAACGGAGTCACCTAGTGCAG | 3420 fluorescence intensity (a.u.) |
| CGTCGAACCGGCGGCGGCCCGCGCCACCCACCCTACCCGCCGGAGTCACCTAGTGCAG | 49100 fluorescence intensity (a.u.) |
| CACCAGCACATAAACACAAACCCACAGAAGACATTGCATTCGGAGTCACCTAGTGCAG | 5420 fluorescence intensity (a.u.) |
| GCCGCCCGCGCGCGACCGCGTGACGTCGCAGCCGCACCGACGGAGTCACCTAGTGCAG | 6080 fluorescence intensity (a.u.) |
| TATGAGGGTATCAGGGTCGTTGAGGTCTCTCCTCCTACACCGGAGTCACCTAGTGCAG | 41000 fluorescence intensity (a.u.) |
